Active and inactive are the calls of the source. Rule for the calls: active = hit-call score of the fitted dose curve at least 0.9, where 1 is the maximum; inactive = score below 0.9.
What was measured:
[1] = molecular target: CCAAT/enhancer-binding protein beta (Homo sapiens) (UniProt P17676); experiment: ATG_C_EBP_CIS: Attagene CIS-FACTORIAL HepG2 Assay for human CCAAT/Enhancer Binding Protein (C/EBP) beta (AID 2282927); settings: HepG2 Attagene cis-factorial transcription factor reporter; actives raise or lower the signal
Chain of CCAAT/enhancer-binding protein beta (Homo sapiens) (P17676 whole entry, looked up, the tested form may be a part): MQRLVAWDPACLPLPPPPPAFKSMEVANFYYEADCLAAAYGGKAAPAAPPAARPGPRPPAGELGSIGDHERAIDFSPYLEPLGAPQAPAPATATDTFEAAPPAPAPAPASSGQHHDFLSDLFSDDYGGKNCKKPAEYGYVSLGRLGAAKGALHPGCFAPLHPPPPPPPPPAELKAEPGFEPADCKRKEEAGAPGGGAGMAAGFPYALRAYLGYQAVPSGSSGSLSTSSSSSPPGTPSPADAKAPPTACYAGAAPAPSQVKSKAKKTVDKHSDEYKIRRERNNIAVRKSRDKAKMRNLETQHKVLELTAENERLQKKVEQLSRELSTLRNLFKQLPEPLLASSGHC
Method in brief: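 Endogenous C/EBPb-driven reporter transcripts measured in transfected human HepG2 cells at 24 h via RT-PCR and capillary electrophoresis of labelled fragments. Activity fitted in both directions relative to DMSO baseline.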

[2] = ATG_CMV_CIS: Attagene CIS-FACTORIAL HepG2 Assay for human CMV (Internal Marker) (AID 2282928); settings: HepG2 CMV promoter reporter, transcription factor profiling; actives raise or lower the signal;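 note: endpoint acts as a background internal control marker rather than a target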
Method in brief: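 Cell system: HepG2, transiently transfected multiple reporter units under cis promoters. Exposure: 24 h. Detection: RT-PCR, FAM labeling, HpaI digestion, capillary electrophoresis. Analysis: bidirectional, DMSO baseline.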

[3] = ATG_DR4_LXR_CIS: Attagene CIS-FACTORIAL HepG2 Assay for human Liver X Receptor (LXR), DR4 submotif (AID 2282929); settings: HepG2 Attagene DR4 cis-reporter, mRNA transcription; actives raise or lower the signal
Method in brief: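 Readout: reporter transcript fluorescence after RT-PCR and capillary electrophoresis, fitted bidirectionally against DMSO controls. Human HepG2 liver cells carried transiently transfected multiplexed reporter constructs; endogenous transcription factor activity measured 24 h post-dosing.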

[4] = molecular target: Aryl hydrocarbon receptor (Homo sapiens) (UniProt P35869); experiment: ATG_Ahr_CIS: Attagene CIS-FACTORIAL HepG2 Assay for human Aryl Hydrocarbon Receptor (Ahr) (AID 2282930); settings: HepG2 AhR cis-factorial reporter transcription; actives raise or lower the signal
Chain of Aryl hydrocarbon receptor (Homo sapiens) (P35869 whole entry, looked up): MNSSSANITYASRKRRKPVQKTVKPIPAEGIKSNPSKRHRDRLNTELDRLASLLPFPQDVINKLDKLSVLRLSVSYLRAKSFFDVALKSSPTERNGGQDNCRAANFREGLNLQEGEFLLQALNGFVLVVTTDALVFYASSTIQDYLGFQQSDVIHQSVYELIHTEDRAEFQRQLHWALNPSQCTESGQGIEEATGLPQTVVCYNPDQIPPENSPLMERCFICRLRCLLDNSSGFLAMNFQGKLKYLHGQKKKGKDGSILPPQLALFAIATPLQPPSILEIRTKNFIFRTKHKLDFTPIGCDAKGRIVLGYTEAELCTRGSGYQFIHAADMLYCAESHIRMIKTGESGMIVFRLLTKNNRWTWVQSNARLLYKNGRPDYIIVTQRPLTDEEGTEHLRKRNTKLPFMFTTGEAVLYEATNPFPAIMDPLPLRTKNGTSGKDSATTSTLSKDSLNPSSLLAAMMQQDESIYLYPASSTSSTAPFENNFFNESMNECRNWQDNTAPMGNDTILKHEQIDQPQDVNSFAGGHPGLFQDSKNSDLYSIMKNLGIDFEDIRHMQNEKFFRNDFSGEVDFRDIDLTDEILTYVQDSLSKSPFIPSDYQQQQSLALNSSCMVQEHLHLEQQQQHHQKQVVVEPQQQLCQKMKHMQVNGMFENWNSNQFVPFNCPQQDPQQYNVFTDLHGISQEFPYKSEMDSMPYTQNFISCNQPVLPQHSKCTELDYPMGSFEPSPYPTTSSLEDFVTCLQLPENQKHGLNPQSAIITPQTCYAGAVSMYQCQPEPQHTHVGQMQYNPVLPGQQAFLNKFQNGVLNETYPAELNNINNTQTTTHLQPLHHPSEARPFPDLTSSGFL
Method in brief: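 Reporter mRNA levels, quantified by RT-PCR and fluorescent capillary electrophoresis, reflect endogenous AhR transcriptional activity in HepG2 cells carrying transfected cis-promoter reporter constructs. Readout at 24 h post-dose; gain or loss fitted against DMSO baseline.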

[5] = ATG_AP_1_CIS: Attagene CIS-FACTORIAL HepG2 Assay for human Activator Protein 1 (AP-1) (AID 2282931); settings: HepG2 Attagene cis-factorial AP-1 reporter mRNA; actives raise or lower the signal
Method in brief: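 Reporter transcripts were measured 24 h after dosing by RT-PCR and capillary electrophoresis of fluorescent fragments. Cells: HepG2 carrying transfected cis-regulated reporter constructs reading endogenous factor activity. Gain or loss fitted against DMSO.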

[6] = ATG_BRE_CIS: Attagene CIS-FACTORIAL HepG2 Assay for human Bone Morphogenetic Protein (BMP) Response Element (BRE) (AID 2282933); settings: HepG2 BMP response element reporter, Attagene transcription factor profiling; actives raise or lower the signal
Method in brief: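 HepG2 cells transiently transfected with multiplexed cis-element reporter units were dosed with chemical for 24 h. Reporter mRNA was measured by RT-PCR with fluorescent labelling, HpaI digestion and capillary electrophoresis; bidirectional fitting relative to DMSO.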

[7] = molecular target: Retinoic acid receptor alpha (Homo sapiens) (UniProt P10276); experiment: ATG_DR5_RAR_CIS: Attagene CIS-FACTORIAL HepG2 Assay for human Retinoic Acid Receptor Alpha (RARE), DR5 submotif (AID 2282934); settings: HepG2 Attagene cis-factorial RARE DR5 reporter, mRNA; actives raise or lower the signal
Chain of Retinoic acid receptor alpha (Homo sapiens) (P10276 whole entry, looked up): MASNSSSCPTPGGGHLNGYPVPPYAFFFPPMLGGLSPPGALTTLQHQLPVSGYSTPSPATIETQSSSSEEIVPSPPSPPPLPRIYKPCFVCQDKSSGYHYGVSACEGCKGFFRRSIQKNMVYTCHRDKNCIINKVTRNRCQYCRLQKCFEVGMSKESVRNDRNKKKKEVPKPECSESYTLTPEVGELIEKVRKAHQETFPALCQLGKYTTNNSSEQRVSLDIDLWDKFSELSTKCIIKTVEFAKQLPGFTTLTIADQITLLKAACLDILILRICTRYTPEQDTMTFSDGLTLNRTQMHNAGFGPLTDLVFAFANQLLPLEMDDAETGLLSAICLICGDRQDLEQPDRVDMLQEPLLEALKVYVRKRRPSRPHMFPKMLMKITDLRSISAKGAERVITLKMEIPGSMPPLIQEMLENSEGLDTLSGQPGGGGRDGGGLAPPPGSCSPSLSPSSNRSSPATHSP
Method in brief: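 Reporter transcripts from a DR5-regulated unit, measured via RT-PCR plus capillary electrophoresis, reflect endogenous RAR activity in transiently transfected human HepG2 liver cells. Exposure lasted 24 h; gain or loss of signal scored against DMSO.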

[8] = molecular target: Transcription factor E2F1 (Homo sapiens) (UniProt Q01094); experiment: ATG_E2F_CIS: Attagene CIS-FACTORIAL HepG2 Assay for human E2F Transcription Factor 1 (AID 2282935); settings: HepG2 Attagene cis-reporter, E2F reporter RNA transcripts; actives raise or lower the signal
Chain of Transcription factor E2F1 (Homo sapiens) (Q01094 whole entry, looked up): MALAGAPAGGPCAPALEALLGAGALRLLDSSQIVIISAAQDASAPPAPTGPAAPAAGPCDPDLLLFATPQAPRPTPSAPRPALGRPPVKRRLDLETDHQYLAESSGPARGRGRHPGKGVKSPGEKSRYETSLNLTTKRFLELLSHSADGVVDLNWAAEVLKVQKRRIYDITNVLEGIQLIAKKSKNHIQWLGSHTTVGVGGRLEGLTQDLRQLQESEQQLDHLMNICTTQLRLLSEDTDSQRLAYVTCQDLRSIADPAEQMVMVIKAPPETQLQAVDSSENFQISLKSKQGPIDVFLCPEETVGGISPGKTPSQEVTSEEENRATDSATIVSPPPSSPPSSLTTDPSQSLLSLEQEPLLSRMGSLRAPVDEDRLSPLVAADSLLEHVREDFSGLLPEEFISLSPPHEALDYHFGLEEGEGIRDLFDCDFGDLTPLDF
Method in brief: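 Cis-element reporter mRNA induction in transiently transfected HepG2, 24 h exposure. Activity fitted in both directions relative to DMSO negative control.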

[9] = ATG_E_Box_CIS: Attagene CIS-FACTORIAL HepG2 Assay for human Enhancer Box (E-box) (AID 2282936); settings: HepG2 E-box cis-reporter transcription, actives raise or lower the signal
Method in brief: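 Cells: HepG2 (human liver), transient MRTU transfection. Exposure 24 h. RNA → oligo(dT) RT → PCR → 6-FAM label → HpaI → CE. Activity fitted both directions relative to DMSO.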

[10] = ATG_M_61_CIS: Attagene CIS-FACTORIAL HepG2 Assay for M61 Transcription Factor (Internal Marker) (AID 2282937); settings: HepG2 Attagene CIS-FACTORIAL M61 internal marker reporter; actives raise or lower the signal
Method in brief: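 Readout: fluorescent reporter mRNA fragments resolved by capillary electrophoresis after RT-PCR. Transiently transfected human HepG2 cells carried MRTU constructs reporting endogenous TF activity; 24 h chemical exposure; gain or loss of signal fitted relative to DMSO.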

[11] = ATG_EGR_CIS: Attagene CIS-FACTORIAL HepG2 Assay for human Early Growth Response 1 (EGR1) (AID 2282938); settings: HepG2 Attagene CIS-FACTORIAL EGR reporter mRNA; actives raise or lower the signal
Method in brief: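 Read-out: fluorescent reporter-mRNA fragments resolved by capillary electrophoresis after RT-PCR, 24 h post-dose in transiently transfected HepG2. Endogenous transcription-factor activity reported via cis-element-regulated reporter units; gain or loss fitted relative to DMSO.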

[12] = ATG_M_19_CIS: Attagene CIS-FACTORIAL HepG2 Assay for M19 Transcription Factor (Internal Marker) (AID 2282939); settings: HepG2 Attagene CIS-FACTORIAL M19 internal marker reporter; actives raise or lower the signal
Method in brief: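 HepG2 cells transiently transfected with cis-regulated multiple reporter transcription units were dosed for 24 h; reporter mRNA was quantified by RT-PCR, 6-FAM primer-extension labelling, HpaI digestion and capillary electrophoresis, with bidirectional fitting against DMSO baseline.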

[13] = ATG_ERE_CIS: Attagene CIS-FACTORIAL HepG2 Assay for Estrogen Response Element (ERE) (AID 2282940); settings: HepG2 ERE cis-reporter, Attagene RNA transcript; actives raise or lower the signal
Method in brief: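 HepG2 cells transiently transfected with cis-promoter-driven multiplexed reporter transcription units report endogenous TF activity. After 24 h compound exposure, reporter mRNA is quantified by RT-PCR with capillary electrophoresis fluorescence; bidirectional fitting versus DMSO baseline.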

[14] = ATG_Ets_CIS: Attagene CIS-FACTORIAL HepG2 Assay for human Erythroblast Transformation Specific (ETS) (AID 2282941); settings: HepG2 ETS cis-reporter transcription, actives raise or lower the signal
Method in brief: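 After transient cis-reporter transfection, HepG2 cells receive test chemical for 24 h. Reporter mRNA levels, measured by RT-PCR and capillary electrophoresis fluorescence, are analysed bidirectionally relative to the DMSO baseline.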

[15] = ATG_FoxO_CIS: Attagene CIS-FACTORIAL HepG2 Assay for human Forkhead box O (FoxO) (AID 2282943); settings: HepG2 Attagene cis-reporter, FoxO element, mRNA; actives raise or lower the signal
Method in brief: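 Endogenous transcription factor activity read from multiplexed cis-promoter reporter transcripts in transiently transfected HepG2, 24 h after dosing. Reporter RNA measured via RT-PCR plus capillary electrophoresis of FAM-labeled products; gain or loss relative to DMSO.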

[16] = ATG_GATA_CIS: Attagene CIS-FACTORIAL HepG2 Assay for human GATA Binding Protein (AID 2282944); settings: HepG2 GATA cis-element reporter, Attagene multiplex mRNA; actives raise or lower the signal
Method in brief: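 HepG2 cells transiently transfected with multiplexed cis-element reporter units reflecting endogenous transcription factor activity; reporter mRNA measured after 24 h dosing by RT-PCR, 6-FAM labeling, HpaI digestion and capillary electrophoresis. Bidirectional fitting versus DMSO baseline.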

[17] = ATG_GLI_CIS: Attagene CIS-FACTORIAL HepG2 Assay for human Zinc Finger Protein GLI1 (AID 2282945); settings: HepG2, Attagene cis-factorial reporter mRNA, GLI element; actives raise or lower the signal
Method in brief: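 Bidirectional curve fits relative to DMSO, using reporter mRNA levels from RT-PCR plus capillary electrophoresis. Cells were HepG2 transiently carrying cis-regulated reporter constructs, harvested 24 h after dosing.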

[18] = ATG_AP_2_CIS: Attagene CIS-FACTORIAL HepG2 Assay for human Activator Protein 2 (AP-2) (AID 2282932); settings: HepG2 AP-2 cis-reporter, Attagene transcription factor profiling; actives raise or lower the signal
Method in brief: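 HepG2, transient MRTU transfection, cis-regulated reporters; 24 h compound exposure; RNA isolated, RT-PCR, 6-FAM labelling, HpaI digest, CE fluorescence. DMSO = negative control/baseline, bidirectional fit.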

Measured: AC50

COC(=O)c1ccccc1S(=O)(=O)NC(=O)Nc1nc(OC(F)F)cc(OC(F)F)n1
not listed: [18]
inactive: all other assays above

COC(=O)c1c(Cl)nn(C)c1S(=O)(=O)NC(=O)Nc1nc(OC)cc(OC)n1
active: [1] 4.06 µM
not listed: [4] | [11] | [14] | [18]
inactive: all other assays above

O=C(c1ccccc1)C1CCCCC1
active: [13] 17.4 µM [middle of 4 runs]
not listed: [4] | [11] | [14]
inactive: all other assays above
